Compound activity (PubChem)
JMJD2A Tudor: JMJD2A Tudor domain (human) inhibition; O75164; AlphaScreen JMJD2A-Tudor / H3K4me3 peptide binding; 390,000 tested, 4.4% active; Potency, µM (highest dose often 114 µM), usual class: inhibitors; also: nearly all actives have a fitted effect of over 50% in size
PI5P4Ka inh: inhibitors of human PI5P4K alpha. P48426. PI5P4Kalpha enzyme, ADP-Glo luminescence, 60 min; hits give low values. max response, %. 330,000 tested, 1.2% active. AID 652105; active = max response of -50% or lower; inconclusive = between -30% and -50%; inactive = -30% or higher; also: value at the top dose of about 77 µM
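Controls without substrate or without enzyme flank wells where PI5P4Kalpha converts substrate using 5 microM ATP (final). Incubation lasts 60 minutes at room temperature; ADP formed is read by ADP-Glo luminescence.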
L3MBTL1 inh: inhibitors of human L3MBTL1 | Potency, µM (titrated, usually from 57.1 µM), most hits filed as inhibitors | Q9Y468 | 230,000 tested, 0.66% active | AID 485360 | AlphaScreen L3MBTL1–H3K9me1 peptide binding; also: nearly all actives have a fitted effect of over 60% in size
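AlphaScreen proximity signal between nickel-chelate acceptor and streptavidin donor beads (final 10 ug/mL) reports binding of 50 nM L3MBTL1 to 75 nM biotin-H3 K9me1 peptide; complex incubated with compounds 30 min at room temperature; cefsulodin titration as control.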
HP1b chromo inh: blocks HP1-beta chromodomain binding to methylated histone tails; AlphaScreen HP1-beta / biotin-H3K9me3 peptide binding; Potency, µM (series often up to 114 µM), usual class: inhibitors; 390,000 tested, 0.56% active; AID 540317; also: nearly all actives have a fitted effect of over 70% in size
Target sequence (P83916 whole entry, looked up): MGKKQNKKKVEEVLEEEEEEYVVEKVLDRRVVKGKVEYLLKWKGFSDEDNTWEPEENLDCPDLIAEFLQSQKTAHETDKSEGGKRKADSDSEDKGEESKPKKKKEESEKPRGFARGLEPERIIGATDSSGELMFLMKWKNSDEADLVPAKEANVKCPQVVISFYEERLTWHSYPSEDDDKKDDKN
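AlphaScreen: HP1-beta (50 nM) preformed 30 min with biotin-H3(1-18)K9me3 peptide (50 nM) in PBS pH 7.4, 0.01% Tween-20. Compound added for 30 min at RT, then streptavidin donor/nickel chelate acceptor beads (10 ug/mL) for 30 min.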
BAZ2B block: inhibitors of human BAZ2B bromodomain; 360,000 tested, 4.4% active; Potency, µM (highest dose often 114 µM), actives largely listed as inhibitors; AlphaScreen BAZ2B-H3K14Ac peptide displacement; also: nearly all actives have a fitted effect of over 60% in size
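AlphaScreen luminescence quantifies BAZ2B engagement of H3K14Ac peptide; the protein and biotinylated peptide are both at 50 nM final, buffer PBS pH 7.4 with 0.01% Tween-20, all steps at room temperature.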
KDM4E inh: blocks human JMJD2E demethylase activity | B2RXH2 | JMJD2E catalytic domain, FDH-coupled NADH fluorescence (FDH is formaldehyde dehydrogenase) | Potency, µM (top dose mostly 57.1 µM), usual class: inhibitors | 230,000 tested, 1.6% active | AID 2147; active = well fitted inhibition curve with a large enough effect, not every such curve was filed as active; inconclusive = small, poorly fitted or top-dose-only effect, or another doubt; inactive = no such curve, though single readings can be large or run the other way; also: nearly all actives have a fitted effect of over 50% in size
Hits are given with their value; 0 = inactive; ? = inconclusive; - = not tested or not shown; ! = a repeat was not active. A selection: hits, their analogues and other compounds. The true share with any hit is near 5.7%. Unless noted, calls follow the shape of the dose curve; as a rule, active = well fitted inhibition curve with a large enough effect; inconclusive = small, poorly fitted or top-dose-only effect; inactive = no such curve, though single readings can be large or run the other way.

SMILES	JMJD2A Tudor	PI5P4Ka inh	L3MBTL1 inh	HP1b chromo inh	BAZ2B block	KDM4E inh
Cc1nc(-c2ccc(S(=O)(=O)Nc3ccc(C)c(C)c3)s2)cs1	0	-	-	-	-	-
S=c1[nH]cc(-c2ccccc2)n1-c1ccccc1	28µM	?	0	0	?	0
O=C(CNC(=O)c1ccccc1)OCC(=O)c1ccccc1	0	-	-	0	-	-
COCCCn1c(=O)/c(=C\c2ccccc2OC(F)F)s/c1=C(/C#N)C(N)=O	0	0	-	0	0	?
Clc1ccc2nc(CN3CCCc4ccccc43)cn2c1	50µM	-	?	0	50µM	0
Cc1ccccc1Nc1c(-c2ccc(N3CCOCC3)cc2)nc2cccc(C)n12	22µM	-	-	?	?	-
C[n+]1c(-c2ccccc2)sc([S-])c1-c1ccccc1	?	0	-	0	-	-
CCCCNc1nc2c(S(=O)(=O)c3ccc(Cl)cc3)nnn2c2ccsc12	0	-	-	0	0	-
O=C(NC(=S)Nc1ccc(N2CCCCC2)cc1)c1ccco1	39.8µM	-	?	15.8µM	44.7µM	0
O=C(N/N=C/c1cc(Br)ccc1O)C(c1ccncc1)N1CCOCC1 (centres undefined)	79µM	0	?	0	50µM	0
Cc1ccc(C(OCC(C)(C)C[N+](C)(C)C)c2ccccc2)cc1 (centres undefined)	22.4µM	0	-	0	0	0
C[n+]1cccc2ccc3c(c21)OC(N)=C(C#N)C3c1ccccc1 (centres undefined)	0	0	-	0	0	16µM
COc1cc(-c2nnc(SCC(=O)c3ccccc3)o2)cc(OC)c1OC	0	-	0	0	0	0
O=C(COc1ccc(Cl)cc1Cl)OCC(=O)N1CCCc2ccccc21	0	0	0	0	0	0
Cc1ccc2cc3cc(C(=O)N(C)c4ccccc4C)oc3nc2c1	0	-	-	0	-	-
O=C(Cn1cc(CNC(=O)c2ccccc2)nn1)Nc1cc(C(F)(F)F)ccc1Cl	0	-	-	-	-	-
CC(=O)NC(c1cccc([N+](=O)[O-])c1)c1ccc2cccnc2c1O (centres undefined)	32µM	0	0	0	0	-
C=CCOc1ccccc1CN1CCC(Cc2ccccc2)CC1	3.2µM	0	0	?	?	-
COc1ccc(NC(=O)C(NC(=O)/C=C\c2ccc3c(c2)OCO3)c2ccccc2)cc1 (centres undefined)	0	-	-	0	0	-
CC1(C)CC(C)(c2ccc(O)cc2O)N(c2ccc3ccccc3c2)C(=S)N1 (centres undefined)	?	0	0	0	45µM	0
CCCCn1c(N)c(N(CCOC)C(=O)c2cc(-c3ccccc3)nc3ccccc23)c(=O)[nH]c1=O	0	0	0	0	0	-
COc1ccccc1/C=c1\sc2nc(-c3ccccc3OC)nn2c1=O	0	0	0	0	0	0
O=C1CCCC2=C1Sc1ccc(Cl)cc1N2	0	0	0	0	?	0
COC(=O)[C@@]12C[C@@H](CC(=O)NCC3CCCCC3)C(=O)N(CCc3ccc(OC)c(OC)c3)C1=CCC(C)(C)C2	-	0	-	-	-	-
Cc1cccc(Nc2nc(-c3ccc(O)c(O)c3)cs2)n1	?	0	0	?	50µM	-
Cc1cc(C)n2nc3nc(N4CCCCC4)nc(-c4ccco4)c3c2n1	?	-55.5	0	0	79.4µM	0
OCc1ccccc1CN1CCCCCC1	0	0	-	0	-	-
CCN(CC)c1ccc(N=Cc2ccc(N(CC)CC)cc2O)cc1	40µM	0	-	?	18µM	?
O=[N+]([O-])C(=C1SCCS1)C(=C(Cl)Cl)N1CCCCC1	35µM	0	-	25µM	7.9µM	0
CCCCCC[N+](C)(C)CCSSCC[N+](C)(C)CCCCCC	0	0	0	?	0	0
